# RmlCD inh mix: mixture blocks RmlC and RmlD coupled enzyme activity; RmlC/RmlD coupled enzyme inhibition, 384-well mixture HTS; inhibition, % at 5.5 µM; 0.39% of 110,000 active; AID 1532; in the data active = inhibition above about 30%, passing the limit was not always enough; inconclusive = no clear call, values can overlap the other calls
# YopH PTP inh: inhibitors of Yersinia enterocolitica YopH tyrosine phosphatase | fluorescence Ex485/Em525 | inhibition, % (concentration not given with the values) | AID 898 | 0.16% of 140,000 active; in the data active = inhibition above about 50%
# * = called active by the depositor; ? = inconclusive; . = no result shown; + = active, no number. Sampled rows, rich in hits. Any-hit rate of the full collection: about 0.44%.
SMILES,RmlCD inh mix,YopH PTP inh
Cc1ccc(S(=O)(=O)N2CCCC(C(=O)NCc3ccco3)C2)cc1Cl (centres undefined),-8,56*
COc1cc(C2NC(=O)NC(C)=C2C(=O)OCc2ccccc2)ccc1O (centres undefined),17,.
Cc1ccc(C)c(-n2cc[nH]c2=S)c1,.,-8
COc1ccc(-c2cc3nc4n(c(=O)c3s2)CCC4)cc1,50*,-8
COc1ccc(NC(=O)/C(=C\c2cccnc2)NC(=O)c2cccs2)cc1,.,-12
CCCn1nnnc1NC(=O)COc1ccc(CC)cc1,.,-28
Cc1noc(NS(=O)(=O)c2ccc(NC(=O)CCCOc3ccc(Cl)cc3Cl)cc2)c1C,5,92*
CCn1c(SCC(=O)Nc2ccc(NC(=O)c3ccco3)c(OC)c2)nc2ccccc2c1=O,95*,-23
Cc1ccc2nc(-c3cc(N)cc(N)c3)oc2c1,7,-135
O=C1C(=O)c2ccccc2-c2ccccc21,13,100*
O=C(c1cccs1)N1CCN=C1SCc1cccnc1,-3,50*
CC(=O)N1C(=O)/C(=C2\SC(=S)N(c3c(C)n(C)n(-c4ccccc4)c3=O)C2=O)c2ccccc21,.,99*
CCOC(=O)N/N=C/c1ccc(N(CC)CC)cc1O,.,-26
COc1cc(-c2nc3cnccn3c2Nc2ccc(C)cc2)ccc1O,0,-23
COc1cccc(OCCc2c(C)n[nH]c2C)c1,9,-20
Cc1cc(C)n(-c2nc3nonc3nc2Nc2cccc(C)c2C)n1,.,3
COc1cc(-c2nc3cnccn3c2Nc2ccccc2)ccc1O,40*,-3
CC(C)Oc1cc2oc(=O)c3c(c2cc1Cl)CCC3,-6,-89
Cc1cccn2c(=O)c3cc(C(=O)NCCCn4ccnc4)n(C)c3nc12,.,-29
COc1ccc(NS(=O)(=O)c2cccc(-c3nnc4n3CCCCC4)c2)cc1,11,-41
CCN1CCN(CCCNC(=O)c2cc3cc4ccc(OC)cc4nc3o2)CC1,.,-8
O=C(OC1C[C@@H]2CC3C[C@H](C1)N2CC3=O)c1c[nH]c2ccccc12 (some centres undefined),-15,.
COC(=O)Oc1c(Br)c(=O)oc2ccccc12,30*,-21
Cc1cc(C)n2nc(C(=O)OCCOc3ccc(F)cc3)nc2n1,-10,-53
CN(C)c1ccc(-c2nc3ccccn3c2/N=C/c2ccc(Br)cc2)cc1,.,-12
SMILES,RmlCD inh mix,YopH PTP inh
CCOC(=O)N1CCC(NC(=O)c2cnn3c(C(F)(F)F)cc(-c4cccc(OC)c4)nc23)CC1,121*,.
CNC(=O)c1cc2c(=O)n3cccc(C)c3nc2n(C(C)C)c1=N,89*,-24
O=C(/C(=C(\[O-])c1ccccc1)[n+]1ccc2ccccc2c1)c1ccc(Cl)cc1,.,10
O=C(O)CC/C(=N\NC(=O)c1ccccc1Br)c1ccccc1,.,-25
CCCCCNC(=O)c1c[nH]c2ccc(S(=O)(=O)N3CCC4(CC3)OCCO4)cc2c1=O,.,21
Cc1cc(C)nc(SCC(=O)Nc2sc3c(c2C#N)CCC(C)C3)n1 (centres undefined),-10,93*
CC(C)CCn1c(CN2CCN(c3cccc(Cl)c3)CC2)nc2c1c(=O)n(C)c(=O)n2C,-11,.
COc1ccc(S(=O)(=O)n2nc(OCc3cccs3)cc2N)cc1,11,.
COc1cccc(/C=N/NC(=O)CC2C(=O)NN=C2C)c1OC (centres undefined),0,-12
Cc1cc(C)c2c(n1)nn1c(N3CCN(c4ccccc4)CC3)cc(C)nc21,-27,-26
COc1ccc(Cc2c3cc(OC)c(OC)cc3cc[n+]2C)cc1OC,8,.
Cc1ccc2c(c1)c1ncnc(N3CCC4(CC3)OCCO4)c1n2C,-28,-33
C=CCc1cccc2cc(C(=O)Nc3ccc(S(=O)(=O)Nc4nnc(CC)s4)cc3)c(=O)oc12,.,75*
CN(C(=O)NC(=O)C1=C(N2CCOCC2)/C(=C/c2ccccc2)CC1)S(C)(=O)=O,135*,-37
COc1ccc(S(=O)(=O)N(C)CC(=O)N2CCC(C(N)=O)CC2)cc1Cl,6,-18
O=C(O)C1CCCCC1C(=O)Nc1cccc(Cl)c1Cl (centres undefined),-9,-11
COc1ccccc1N=c1oc2cc(O)ccc2cc1C(=O)NCC1CCCO1 (centres undefined),21,-35
O=C1C2=C(c3ccccc31)[N+](=O)[C@@H]1CCCC[C@@H]1N2[O-],12,59*
Cc1nc2c(=O)n(C)c(=O)nc-2n(C)n1,.,101*
CCOCCCn1c(=NC(C)=O)c(C(=O)OCC)cc2c(=O)n3ccccc3nc21,67*,7
CCNC(=S)Nc1ccc(Cl)c(C(F)(F)F)c1,.,6
O=C1C(=O)c2cccc3cccc1c23,.,-28
CCOC(=O)C/C(C)=N/NC(=O)C1CC1(c1ccccc1)c1ccccc1 (centres undefined),.,-26
Cc1ccc(/C=N/N2CCN(Cc3ccc(Cl)cc3)CC2)o1,4,-13
CCc1nnc(NC(=O)CSc2nc3c(cc2C#N)CCCC3)s1,37*,-3
SMILES,RmlCD inh mix,YopH PTP inh
COc1cccc(/C=N/NC(=O)c2cc3c(OC)cccc3[nH]2)c1OC,.,-11
C=CCn1c(=N)c(C(=O)NCCCOC)cc2c(=O)n3cccc(C)c3nc21,50*,-28
CNC1=C(N(C(C)=O)c2ccc(Br)cc2)C(=O)c2ccccc2C1=O,.,84*
Cc1c(CN(C)C)c2c(n1C)C(=O)c1ccc(Br)cc1-2,6,0
O=C(CN1C(=O)C2CC=CCC2C1=O)Nc1nnc(SCc2c(Cl)cccc2Cl)s1 (centres undefined),-13,-1
CCOC(=O)c1nn(-c2ccc(Cl)cc2)c2nc(-c3ccc(C)cc3)c(C#N)c(=O)n12,11,3
COCCCNC(=O)CCCOc1ccccc1,-17,-16
O=C1CC(N(O)c2ccccc2)C(=O)N1Cc1ccccc1 (centres undefined),5,57*
CCCCN(C(=O)NC(=O)C1=C(N2CCOCC2)/C(=C/c2ccccc2)CC1)S(C)(=O)=O,.,-39
COc1cc(CC(=O)N/N=C/c2ccc([N+](=O)[O-])cc2)c([N+](=O)[O-])cc1OC,.,-17
CN(C)CCCNS(=O)(=O)c1cc(Cl)ccc1Cl,2,-3
Cc1cc(=O)oc2cc(OCC(=O)OCC(=O)NCc3ccc4c(c3)OCO4)ccc12,37*,-17
COC(=O)C1=C(C(=O)OC)[C@@H]2N(Cc3ccccc3)c3ccccc3[C@@]23C[C@@H](C(=O)OC)N(C(=O)C2CCC2)C3=N1,-50,.
COC(=O)c1cc(C(C)=O)n2ccccc12,-10,11
Cc1cc(C)c(NC(=O)COc2ccccc2C(=O)Nc2ccc3c(c2)oc2ccccc23)c(C)c1,+,-13
CCC(=O)NS(=O)(=O)c1ccc(-c2c(-c3ccccc3)noc2C)cc1,-3,.
C=CCn1c2ccccc2c2nnc(SCCCn3c(=O)[nH]c4ccccc43)nc21,71*,22
COc1ccc(-c2cc(C(=O)O)c3c(C)nn(-c4ccccn4)c3n2)cc1,28,-9
CCC(C)(C#CCN1CCCCC1)OCCC#N (centres undefined),.,-28
CCOC(=O)COc1cc(=O)n(CC)c2ccccc12,-12,52*
COc1ccc(N2C(=O)[C@@H]3[C@H](C2=O)[C@H]2c4ccccc4C=CN2[C@@H]3C(C)=O)cc1,.,61*
CCO/C=C1/C(=O)N(CC)c2ccccc21,.,2
COCCNC(=O)c1c(N)n(-c2ccccc2)c2nc3ccccc3nc12,.,1
O=C(/C(=C(\[O-])c1ccccc1)[n+]1ccc2ccccc2c1)c1ccccc1,.,69*
Cn1c(=O)c(-c2ccccc2)nn2c3ccccc3nc12,8,-7

# Compound activity from PubChem BioAssay.
